PubChem BioAssay AID1159580 (chemical genetic matrix, 2015)
“And” between values parts separate entries of the source, which are not always exact repeats. Equal entries are not always repeated. About 2,000 (36%) of roughly 5,500 compounds were called active. Another 18% or so got no clear call; they are omitted. Cut-off read from the data, not from the text of the source: active = normalized growth mostly below about 0.91 (no sharp cut-off); inconclusive = no clear call, values can overlap the other calls; inactive = mostly above about 0.92. The list shows a part of the results.

Assay: chemical genetic growth profiling, strain panel (AID 1159580);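 note: tested at 20 µM; growth read once vehicle control cultures reached saturation at 30 °C; 1 = growth at the plate median or of vehicle wells; lower values mean less growth of the strain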
Conditions: growth OD
[1] = S. cerevisiae deletion strains, locus YAL013W, strain DEP1, hits give low values
[2] = S. cerevisiae deletion strains, locus YBR021W, strain FUR4, hits give low values
[3] = S. cerevisiae deletion strains, locus YBR229C, strain ROT2, hits give low values
[4] = S. cerevisiae deletion strains, locus YCL029C, strain bik1, hits give low values
[5] = S. cerevisiae deletion strains, locus YDL035C, strain GPR1, hits give low values
[6] = S. cerevisiae deletion strains, locus YDL074C, strain BRE1, hits give low values
[7] = S. cerevisiae deletion strains, locus YDL101C, strain DUN1, hits give low values
[8] = S. cerevisiae deletion strains, locus YDL134C, strain PPH21, hits give low values
[9] = S. cerevisiae deletion strains, locus YDL185W, strain tfp1, hits give low values
[10] = S. cerevisiae deletion strains, locus YDL192W, strain arf1, hits give low values
[11] = S. cerevisiae deletion strains, locus YDR101C, strain arx1, hits give low values
[12] = S. cerevisiae deletion strains, locus YDR150W, strain NUM1, hits give low values
[13] = S. cerevisiae deletion strains, locus YDR162C, strain NBP2, hits give low values
[14] = S. cerevisiae deletion strains, locus YDR318W, strain mcm21, hits give low values
[15] = S. cerevisiae deletion strains, locus YDR388W, hits give low values
[16] = S. cerevisiae deletion strains, locus YDR502C, strain sam2, hits give low values
[17] = S. cerevisiae deletion strains, locus YEL061C, strain CIN8, hits give low values
[18] = S. cerevisiae deletion strains, locus YER110C, hits give low values
[19] = S. cerevisiae deletion strains, locus YER155C, strain BEM2, hits give low values
[20] = S. cerevisiae deletion strains, locus YER167W, strain BCK2, hits give low values
[21] = S. cerevisiae deletion strains, locus YGL078C, strain dbp3, hits give low values
[22] = S. cerevisiae deletion strains, locus YGL086W, strain mad1, hits give low values
[23] = S. cerevisiae deletion strains, locus YGL248W, strain PDE1, hits give low values
[24] = S. cerevisiae deletion strains, locus YGR078C, strain PAC10, hits give low values
[25] = S. cerevisiae deletion strains, locus YGR135W, strain pre9, hits give low values
[26] = S. cerevisiae deletion strains, locus YGR229C, strain SMI1, hits give low values
[27] = S. cerevisiae deletion strains, locus YGR252W, strain gcn5, hits give low values
[28] = S. cerevisiae deletion strains, locus YHR030C, strain SLT2, hits give low values
[29] = S. cerevisiae deletion strains, locus YHR079C, strain IRE1 (second series), hits give low values
[30] = S. cerevisiae deletion strains, locus YHR094C, strain hxt1, hits give low values
[31] = S. cerevisiae deletion strains, locus YHR129C, strain ARP1, hits give low values
[32] = S. cerevisiae deletion strains, locus YHR200W, strain rpn10, hits give low values
[33] = S. cerevisiae deletion strains, locus YIL066C, strain RNR3, hits give low values
[34] = S. cerevisiae deletion strains, locus YIL073C, strain SPO22, hits give low values
[35] = S. cerevisiae deletion strains, locus YIL125W, strain kgd1, hits give low values
[36] = S. cerevisiae deletion strains, locus YIR030C, strain dcg1, hits give low values
[37] = S. cerevisiae deletion strains, locus YJL095W, strain BCK1, hits give low values
[38] = S. cerevisiae deletion strains, locus YJL134W, strain LCB3, hits give low values
[39] = S. cerevisiae deletion strains, locus YJL168C, strain set2, hits give low values
[40] = S. cerevisiae deletion strains, locus YJL187C, strain SWE1 (second series), hits give low values
[41] = S. cerevisiae deletion strains, locus YJR043C, strain POL32, hits give low values
[42] = S. cerevisiae deletion strains, locus YJR075W, strain HOC1, hits give low values
[43] = S. cerevisiae deletion strains, locus YKL009W, strain mrt4, hits give low values
[44] = S. cerevisiae deletion strains, locus YKL068W, hits give low values
[45] = S. cerevisiae deletion strains, locus YKL085W, strain MDH1 (second series), hits give low values
[46] = S. cerevisiae deletion strains, locus YKL085W, strain MDH1, hits give low values
[47] = S. cerevisiae deletion strains, locus YKL190W, strain CNB1, hits give low values
[48] = S. cerevisiae deletion strains, locus YKR001C, strain vps1, hits give low values
[49] = S. cerevisiae deletion strains, locus YLR039C, strain RIC1, hits give low values
[50] = S. cerevisiae deletion strains, locus YLR058C, strain SHM2, hits give low values
[51] = S. cerevisiae deletion strains, locus YLR102C, strain apc9, hits give low values
[52] = S. cerevisiae deletion strains, locus YLR262C, strain YPT6, hits give low values
[53] = S. cerevisiae deletion strains, locus YLR268W, strain sec22, hits give low values
[54] = S. cerevisiae deletion strains, locus YLR330W, strain CHS5, hits give low values
[55] = S. cerevisiae deletion strains, locus YLR342W, strain FKS1 (second series), hits give low values
[56] = S. cerevisiae deletion strains, locus YLR371W, strain rom2, hits give low values
[57] = S. cerevisiae deletion strains, locus YLR418C, strain cdc73, hits give low values
[58] = S. cerevisiae deletion strains, locus YML016C, strain PPZ1, hits give low values
[59] = S. cerevisiae deletion strains, locus YML032C, strain rad52, hits give low values
[60] = S. cerevisiae deletion strains, locus YML124C, strain tub3, hits give low values
[61] = S. cerevisiae deletion strains, locus YMR078C, strain ctf18, hits give low values
[62] = S. cerevisiae deletion strains, locus YMR223W, strain ubp8, hits give low values
[63] = S. cerevisiae deletion strains, locus YMR263W, strain SAP30, hits give low values
[64] = S. cerevisiae deletion strains, locus YMR307W, strain GAS1, hits give low values
[65] = S. cerevisiae deletion strains, locus YNL067W, strain RPL9B, hits give low values
[66] = S. cerevisiae deletion strains, locus YNL128W, strain TEP1, hits give low values
[67] = S. cerevisiae deletion strains, locus YNL153C, strain GIM3, hits give low values
[68] = S. cerevisiae deletion strains, locus YNL233W, strain BNI4, hits give low values
[69] = S. cerevisiae deletion strains, locus YNL250W, strain rad50, hits give low values
[70] = S. cerevisiae deletion strains, locus YNL271C, strain bni1, hits give low values
[71] = S. cerevisiae deletion strains, locus YNL298W, strain CLA4, hits give low values
[72] = S. cerevisiae deletion strains, locus YNL307C, strain MCK1, hits give low values
[73] = S. cerevisiae deletion strains, locus YNL322C, strain KRE1, hits give low values
[74] = S. cerevisiae deletion strains, locus YNR052C, strain pop2, hits give low values
[75] = S. cerevisiae deletion strains, locus YOL006C, strain TOP1, hits give low values
[76] = S. cerevisiae deletion strains, locus YOL012C, strain htz1
[77] = S. cerevisiae deletion strains, locus YOL147C, strain pex11, hits give low values
[78] = S. cerevisiae deletion strains, locus YOR061W, strain CKA2, hits give low values
[79] = S. cerevisiae deletion strains, locus YOR069W, strain VPS5, hits give low values
[80] = S. cerevisiae deletion strains, locus YOR136W, strain idh2, hits give low values
[81] = S. cerevisiae deletion strains, locus YOR144C, strain elg1, hits give low values
[82] = S. cerevisiae deletion strains, locus YOR184W, strain ser1, hits give low values
[83] = S. cerevisiae deletion strains, locus YOR316C, strain cot1, hits give low values
[84] = S. cerevisiae deletion strains, locus YPL055C, strain LGE1, hits give low values
[85] = S. cerevisiae deletion strains, locus YPL241C, strain CIN2, hits give low values
[86] = S. cerevisiae deletion strains, locus YPR119W, strain clb2, hits give low values
[87] = S. cerevisiae deletion strains, locus YPR141C, strain kar3, hits give low values
[88] = S. cerevisiae deletion strains, locus YPR163C, strain tif3, hits give low values
[89] = S. cerevisiae deletion strains, locus YPR167C, strain met16, hits give low values
[90] = S. cerevisiae deletion strains, strain wtn01, hits give low values
[91] = S. cerevisiae strains, strain wild type, hits give low values

Measured: normalized growth

COc1ccc(-c2cc(=O)c3c(O)cc(O)cc3o2)cc1O
inactive: [1] 1 | [2] 0.985 | [3] 0.987 | [4] 0.997 | [5] 0.983 | [6] 0.969 | [7] 0.998 | [8] 0.993 | [9] 1.01 | [10] 0.999 | [11] 0.98 | [12] 1 | [13] 0.961 | [14] 0.995 | [15] 0.993 | [16] 0.975 | [17] 0.994 | [18] 1 | [19] 1 | [20] 0.997 | [21] 0.989 | [22] 0.981 | [23] 0.997 | [24] 0.952 | [25] 0.962 | [26] 0.937 | [27] 0.96 | [28] 0.997 and 1.02 | [29] 0.983 | S. cerevisiae deletion strains, locus YHR079C, strain IRE1, hits give low values 1.01 | [30] 1 | [31] 0.989 | [32] 0.99 | [33] 0.987 | [34] 1.02 | [35] 0.995 | [36] 0.991 | [37] 0.944 and 0.996 | [38] 0.998 | [39] 0.998 | [40] 0.967 | [41] 0.998 | S. cerevisiae deletion strains, locus YJR066W, strain TOR1, hits give low values 0.986 | [42] 1.04 | [43] 0.89 | [44] 0.968 | [47] 0.993 | [48] 1 | [49] 0.928 | [50] 0.989 | [51] 0.995 | S. cerevisiae deletion strains, locus YLR113W, strain HOG1, hits give low values 0.888 | [52] 0.921 | [53] 0.944 | [54] 0.999 | [55] 1.02 | [56] 0.99 | [57] 0.925 | [58] 0.991 | [59] 1.01 | [60] 0.988 | [61] 1 | [62] 0.993 | [63] 0.982 | [64] 1.08 | [65] 0.983 | [66] 0.988 | [67] 0.958 | S. cerevisiae deletion strains, locus YNL183C, strain NPR1, hits give low values 0.921 | [68] 0.947 | [69] 1 | [70] 1 | [71] 1.03 | [72] 1 | [73] 0.996 | [74] 0.994 | [75] 0.973 | [76] 0.983 | [77] 0.992 | [78] 1 | [79] 0.998 | [80] 0.993 | [81] 0.997 | [82] 0.982 | S. cerevisiae deletion strains, locus YOR231W, strain MKK1, hits give low values 1.01 | [83] 0.989 | [84] 0.97 | [85] 1 | S. cerevisiae deletion strains, locus YPL256C, strain CLN2, hits give low values 0.993 | [86] 0.993 | [87] 1.01 | [88] 1.01 | [89] 0.991 | [90] 0.977 | [91] 0.99
active: [45] 0.913 | [46] 0.913

COc1cc(C)c2c(=O)c3c(O)cc(OC)cc3oc2c1
inactive: [1] 1.01 | [2] 0.968 | [3] 1.02 | [4] 0.991 | [5] 1.01 | [6] 1.02 | [7] 1.02 | [8] 1.01 | [9] 0.991 | [10] 0.986 | [11] 0.981 | [12] 1.02 | [13] 1.02 | [14] 0.986 | [15] 0.981 | [16] 0.982 | [17] 1.01 | [18] 0.977 | [19] 1 | [20] 1.01 | [21] 0.976 | [22] 0.982 | [23] 1.02 | [24] 1 | [25] 0.977 | [26] 0.996 | [27] 0.929 | [28] 1.01 | [29] 0.977 | [30] 0.991 | [31] 1.01 | [32] 0.975 | [33] 1.01 | [34] 0.967 | [35] 0.984 | [36] 0.994 | [37] 0.995 | [38] 1.01 | [39] 0.982 | [40] 1.02 | [41] 0.999 | [42] 1.01 | [43] 0.984 | [44] 0.993 | [45] 1.03 | [46] 1.03 | [47] 1.01 | [48] 0.982 | [49] 1.04 | [50] 1.02 | [51] 0.982 | [52] 1.04 | [53] 0.987 | [54] 1.02 | [55] 0.996 | [56] 0.984 | [57] 0.981 | [58] 1.02 | [59] 0.978 | [60] 0.985 | [61] 0.993 | [62] 0.98 | [63] 1.01 | [64] 0.976 | [65] 1.01 | [66] 1.01 | [67] 1.01 | [68] 1.01 | [69] 0.992 | [70] 0.98 | [71] 0.976 | [72] 0.981 | [73] 1.01 | [74] 0.978 | [75] 1.05 | [76] 1.37 | [77] 0.985 | [78] 1.02 | [79] 1.01 | [80] 0.979 | [81] 0.99 | [82] 0.969 | [83] 0.982 | [84] 1.01 | [85] 0.99 | [86] 0.98 | [87] 1 | [88] 0.988 | [89] 0.985 | [90] 0.986 | [91] 1.01
